HT1080NT lethal – qHTS for induction of synthetic lethality in tumor cells producing 2HG: qHTS for the HT-1080-NT fibrosarcoma cell line | HT-1080-NT fibrosarcoma viability, CellTiter-Glo ATP luminescence, 48 h | Potency, µM (top dose mostly 46.1 µM), for the others: at the highest dose activity, negative = less viability, most hits filed as cytotoxic | AID 686970, 2013 | actives 1.6% (n = 360,000);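 also: NT is the 2HG producing partner of a matched IDH1 knockdown line; 0% = DMSO-treated cells and -100% = media-only wells without cells; nearly all actives have a fitted effect of over 55% in size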
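Fibrosarcoma NT cells, 750 per well in 5% FBS RPMI, were exposed to compound for 48 hours. Viability: CellTiter-Glo luminescence.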
KB-3-1 tox – qHTS assay for MDR1-selective chemotherapeutics: Primary screen using the parental adenocarcinoma cell KB-3-1 | AID 1347075, 2019 | KB-3-1 viability, CellTiter-Glo ATP luminescence, 72 h | Potency, µM (highest dose often 46.1 µM), usual class: cytotoxic | actives 1.4% (n = 400,000); also: nearly all actives have a fitted effect of over 60% in size
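Multi-concentration cytotoxicity screen in KB-3-1 cells grown in DMEM lacking phenol red with 10% FBS. After 72 h at 37 °C with compound, ATP-dependent luminescence was recorded.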
HT1080 IDH1KD tx – qHTS for induction of synthetic lethality in tumor cells producing 2HG: qHTS for the HT-1080-IDH1KD cell line; Potency, µM (series often up to 46.1 µM), for the others: at the highest dose activity, negative = toxicity, hits mostly cytotoxic; HT-1080 IDH1 knockdown viability, ATP luminescence, 48 h; actives 2% (n = 360,000);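 also: 0% = DMSO wells and -100% = cell-free medium wells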
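Viability of IDH1-knockdown HT-1080 fibrosarcoma cells was assessed by CellTiter-Glo after 48 h at 37 °C with titrated compound; concentration-effect curves were classified by fit quality and response size.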
KB-V1 MDR tox – qHTS assay for MDR1-selective chemotherapeutics: Primary screen using the drug-selected MDR subline cells KB-V1 | KB-V1 MDR cells viability, CellTiter-Glo, 72 h | Potency, µM (titrated, usually from 46.1 µM), most hits filed as cytotoxic | actives 3.4% (n = 400,000) | AID 1347076, 2019; also: nearly all actives have a fitted effect of over 60% in size
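qHTS viability screen in drug-selected KB-V1 MDR cells: 72 h compound treatment at 37 degrees C, ATP luminescence end point.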
* marks the source's active call; other numbers are inactive results; i = inactive; ? = inconclusive; / = not tested or not shown. Compounds with a hit are over-represented: about 5.7% of the library has one in this group of screens. Calls follow the shape of the dose curve; as a rule, active = well fitted curve in the direction sought with a large enough effect; inconclusive = small, poorly fitted or top-dose-only effect, or another doubt; inactive = no such curve, though single readings can be large; an effect the other way counts as inactive or inconclusive. Unless noted, % is scaled to controls: 0 for no effect and ±100 for the full control effect; potency is read from the fitted curve at half-maximal effect.

SMILES	HT1080NT lethal	KB-3-1 tox	HT1080 IDH1KD tx	KB-V1 MDR tox
COc1cccc(-c2nnc3sc(C4CCCCC4)nn23)c1	1%	?	-6%	3.7µM*
O=C(CCl)Nc1cccc(S(=O)(=O)N2CCCCCC2)c1	?	16µM*	18µM*	23µM*
Cc1nc2ccc(C(=O)N3c4ccccc4CC3C)cc2s1 (stereo not drawn)	?	?	18µM*	?
O=C(CCc1nc2ccccc2s1)N1CCN(S(=O)(=O)c2cccs2)CC1	3%	i	6%	i
CSc1ncnc2c1ncn2CCCNC1CCN(Cc2ccccc2)CC1	-4%	i	-27%	?
Cc1cc(NC(=O)c2ccco2)cc(-c2nc3cc(Cl)ccc3o2)c1O	/	i	/	i
CCCCOc1ccc(C(=O)NCC2(c3ccccc3)CCOCC2)cc1	-5%	i	0%	i
O=C(COc1coc(CN2CCN(c3ccc(F)cc3)CC2)cc1=O)NC1CCCC1	13%	i	5%	i
Cc1ccc(/C=N/NC(=O)c2n[nH]c3c2CCCC3)cc1	0.16µM*	?	0.13µM*	1.2µM*
Cc1ccc(NC(=O)Nc2nnc(N3CCCC3)s2)cc1C	/	i	/	i
Cc1cccc[n+]1CCCCCCCCCC[n+]1ccccc1C	15%	1.5µM*	4%	i
O=C1CCC(C(=O)OCC(=O)N2N=C3/C(=C\c4ccccc4)CCCC3C2c2ccccc2)N1 (stereo not drawn)	-8%	i	-13%	i
Cc1nc2ccccn2c1C(=O)/C=C/c1cccc([N+](=O)[O-])c1	-1%	2.6µM*	0%	?
Cc1cccc(-n2ncc3c2CCCC3NC(=O)c2ccncc2)c1C (stereo not drawn)	0%	?	-9%	i
Cc1ccc(NC(=O)CCC(=O)N/N=C/c2ccc([N+](=O)[O-])o2)cc1C	?	?	-1%	i
CCCNC(=O)c1c(O)c2cccc3c2n(c1=O)CCC3	-2%	i	4%	i
COc1ccc(C(=O)Nc2sc3c(c2C#N)CCN(C(C)=O)C3)cc1	8.2µM*	8.2µM*	5.8µM*	?
Cc1ccc(Nc2c(-c3ccccn3)nc3cc(C)ccn23)cc1	5.8µM*	?	5.8µM*	?
O=C1NC(Cc2ccc(O)cc2)c2nc3cc(F)ccc3c(=O)n2-c2ncccc21 (stereo not drawn)	-15%	i	0%	i
COc1ccccc1OCC(O)Cn1c(=N)n(Cc2ccccc2)c2ccccc21 (stereo not drawn)	?	16µM*	-13%	?
Fc1cccc(-c2cc3nc4c(c(N5CCOCC5)n3n2)CCCC4)c1	2%	i	10%	26µM*
Cc1cc2occ(CC(=O)NCc3cccs3)c2cc1C(C)C	0%	i	-2%	21µM*
CC1CCc2c(sc3nc(-c4cc5ccccc5oc4=O)nc(Cl)c23)C1 (stereo not drawn)	/	i	/	?
O=C(/C=C/c1ccc(Br)cc1)c1ccc(NC2=NCCCS2)cc1	?	21µM*	?	i
O=C(Nc1ccccc1)c1ccc(Cn2cc(C(F)(F)F)ccc2=O)cc1	?	i	-1%	15µM*
SMILES	HT1080NT lethal	KB-3-1 tox	HT1080 IDH1KD tx	KB-V1 MDR tox
CCOC(=O)c1cc(S(=O)(=O)N2CCN(c3ccc(C(C)=O)cc3)CC2)[nH]n1	/	i	/	?
O=C(N/N=C1\CC(c2ccccc2)Oc2ccccc21)c1cccnc1 (stereo not drawn)	?	i	12µM*	?
COc1cc(C2C(c3ccccc3)C(c3cc(OC)cc(=O)o3)C2c2ccccc2)oc(=O)c1 (stereo not drawn)	-2%	i	-9%	6.5µM*
Cc1ccc(C(=O)Nc2nc3n(n2)C(c2ccccc2)CC(=O)N3)cc1 (stereo not drawn)	12%	i	10%	i
CCS(=O)(=O)c1nc2ccccc2n1CC(=O)Nc1ccccc1C(=O)OC	/	i	/	i
COc1ccc(-c2cc(=O)c3cc(F)ccc3[nH]2)cc1	-1%	i	13%	i
COc1ccccc1CNc1nc2cc(-c3ccsc3)sc2c(=O)n1C	-27%	?	?	21µM*
O=C1CC(/C=C/c2ccco2)=Nc2ccccc2N1	1%	i	0%	i
CC(=O)N1Cc2ccccc2C(C)CC12CCCCC2 (stereo not drawn)	12%	i	10%	16µM*
CCn1c(-c2cc3c(C(F)(F)F)nn(C)c3s2)n[nH]c1=S	-4%	?	0%	10µM*
O=C(NCC1CCCO1)[C@@H]1CSC2c3ccccc3C(=O)N21 (stereo partly drawn)	17%	i	15%	?
CCCC(C)C(=O)Nc1nc(C)c(-c2csc(Nc3ccccc3OC)n2)s1 (stereo not drawn)	2%	i	0%	i
COc1ccccc1NS(=O)(=O)c1cccc(C(=O)N2CCCCCCC2)c1	10%	i	-2%	16µM*
O=C1CCCC2=C1C1(CCSC1)N=C(Nc1nc3ccccc3o1)N2 (stereo not drawn)	/	i	/	i
Cc1cnc(C(=O)Nc2ccc(N3CCN(C(=O)OC(C)(C)C)CC3)cc2)cn1	?	5.8µM*	?	i
CCCc1nc2ccccc2c(=O)n1NC(=O)c1c(O)c2ccccc2n(C)c1=O	0%	15µM*	0%	5.8µM*
C=CCOC(=O)C1=C(C)NC(C)=C(C(=O)OCC=C)C1/C=C/c1ccccc1	?	?	18µM*	?
Cc1cc(C)c(NC(=O)CSC2=Nc3ccccc3C3=NC(CC(=O)NCc4cccs4)C(=O)N23)c(C)c1 (stereo not drawn)	/	i	/	i
O=C(O)CC/C(=N\Nc1ccc(S(=O)(=O)N2CCOCC2)cc1[N+](=O)[O-])c1cccs1	?	i	-24%	i
CCOC(=O)N1CCN(C(=O)COc2ccc(Br)cc2Cl)CC1	-4%	i	-2%	7.3µM*
OC(Cc1ccccc1Br)c1ncc(-c2ccc(Cl)cc2)[nH]1 (stereo not drawn)	?	i	21µM*	?
CCNc1nc(N2CCCN(C)CC2)nc2cc(OC)c(OC)cc12	-25%	/	-23%	/
CCOC(=O)C1CCN(C(=O)c2nn(-c3ccc(C)cc3)c(=O)c3c2c2ccccc2n3C)CC1	/	i	/	i
CC1(C)Cc2nc3sc4c(=O)n(CC(=O)NCc5ccco5)cnc4c3cc2CO1	?	?	10µM*	i
Cc1c(NC(=O)c2ccc([N+](=O)[O-])o2)cccc1-c1nc2ncccc2o1	9.2µM*	?	?	?
O=C1OC(Nc2ccc3c(c2)OCO3)c2ccccc21 (stereo not drawn)	?	?	18µM*	?
OC(CON=C1c2ccccc2-c2ccccc21)CN1CCNCC1 (stereo not drawn)	21µM*	?	23µM*	i
O=C(c1ccc(S(=O)(=O)NCc2ccco2)cc1)N1CCCC1	9%	i	-1%	i

Assay outcomes deposited in PubChem by National Center for Advancing Translational Sciences (NCATS).
